Screening results as filed in PubChem.
KB-3-1 tox = KB-3-1 parental cell cytotoxicity. hit rate 1.4% among 400,000. AID 1347075. Potency, µM (top dose mostly 46.1 µM), hits mostly cytotoxic. KB-3-1 viability, CellTiter-Glo ATP luminescence, 72 h; also: nearly all actives have a fitted effect of over 60% in size
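Cytotoxicity measured as CellTiter-Glo luminescence after 72 h at 37 C. Compound titrations were pinned onto drug-naive KB-3-1 parental adenocarcinoma cells grown in DMEM with 10% FBS, and normalized data fitted to concentration-response curves.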
HT1080-NT tox = kills 2HG-producing HT-1080-NT fibrosarcoma cells; HT-1080-NT fibrosarcoma viability, CellTiter-Glo ATP luminescence, 48 h; Potency, µM (highest dose often 46.1 µM), inactives show at the top dose activity, negative = less viability, actives largely listed as cytotoxic; AID 686970; hit rate 1.6% among 360,000;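 also: NT is the 2HG producing partner of a matched IDH1 knockdown line; 0% = DMSO-treated cells and -100% = media-only wells without cells; nearly all actives have a fitted effect of over 55% in size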
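Compounds were tested in concentration-response format on HT-1080-NT cells for 48 hours at 37 degrees C. Cell viability came from CellTiter-Glo luminescence; curves were classified by r2, response magnitude and activity.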
DT40 TDP1 no CPT = qHTS for Inhibitors of human tyrosyl-DNA phosphodiesterase 1 (TDP1): qHTS in cells in absence of CPT; DT40 Tdp1-/- hTDP1 cells, no CPT, ATP luminescence, 48 h; Potency, µM (series often up to 46.2 µM), for inactives: at the highest dose activity change, negative = growth inhibition, most hits filed as inhibitors; hit rate 15% among 420,000; also: nearly all actives have a fitted effect of over 55% in size
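Chicken DT40 Tdp1-/- cells stably complemented with human TDP1 were seeded at 400 cells/well with DMSO in place of 20 nM camptothecin. After compound pinning, cells grew at least 48 hr at 37 °C; viability read by CellTiter-Glo luminescence.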
HT1080 IDH1KD tx = toxicity to HT-1080 IDH1 knockdown cells (counter line); Potency, µM (highest dose often 46.1 µM), for the others: at the highest dose activity, negative = toxicity, hits mostly cytotoxic; hit rate 2% among 360,000; HT-1080 IDH1 knockdown viability, ATP luminescence, 48 h;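 also: 0% = DMSO wells and -100% = cell-free medium wells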
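Using the IDH1-knockdown HT-1080 line run in the same batch and compound series as the NT line, viability after 48 h at 37 °C was determined by CellTiter-Glo luminescence and expressed as % activity.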
DT40 TDP1 CPT = growth inhibition of DT40 Tdp1-/-;hTDP1 cells with camptothecin (screen for TDP1 inhibitors) | Potency, µM (highest dose often 46.2 µM), inactives show at the top dose activity change, negative = growth inhibition, usual class: inhibitors | hit rate 12% among 420,000 | chicken DT40 Tdp1-/-;hTDP1 cells + 20 nM CPT, ATP luminescence, 48 h; also: nearly all actives have a fitted effect of over 55% in size
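Cell growth measured by CellTiter-Glo luminescence after a minimum 48 h, 37 C compound exposure with 20 nM CPT in Tdp1-knockout DT40 cells stably expressing hTDP1, seeded 400/well; qHTS titration format.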
KB-V1 MDR tox = KB-V1 MDR subline cytotoxicity; KB-V1 MDR cells viability, CellTiter-Glo, 72 h; Potency, µM (series often up to 46.1 µM), hits mostly cytotoxic; hit rate 3.4% among 400,000; AID 1347076; also: nearly all actives have a fitted effect of over 60% in size
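Following 72 h at 37 degrees C with compound, KB-V1 cell viability was read by CellTiter-Glo luminescence, medium being phenol-red-free DMEM plus 10% FBS; concentration-response parameters came from normalized, curve-fitted qHTS data.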
* hit, by the source's call; i = inactive; ? = inconclusive; / = no result shown; [ ] = remark or other dose. An excerpt weighted towards active compounds, which were near 19% of everything screened. Calls follow the shape of the dose curve; as a rule, active = well fitted curve in the direction sought with a large enough effect; inconclusive = small, poorly fitted or top-dose-only effect, or another doubt; inactive = no such curve, though single readings can be large; an effect the other way counts as inactive or inconclusive. Unless noted, % is scaled to controls: 0 for no effect and ±100 for the full control effect; potency is read from the fitted curve at half-maximal effect.

SMILES	KB-3-1 tox	HT1080-NT tox	DT40 TDP1 no CPT	HT1080 IDH1KD tx	DT40 TDP1 CPT	KB-V1 MDR tox
CCOC(=O)c1c(C(F)(F)F)cc(-c2ccc(F)cc2)nc1C	i	10%	-39%	12%	-3%	i
Cc1cccc(N2CCN(C(=O)c3cc4c(=O)n(C)c5ccccc5c4s3)CC2C)c1 (stereo not drawn)	i	/	2.3µM*	/	?	i
Cc1ccc2nc(N3CCC(C(=O)N4CCN(c5cccc(C)c5C)CC4)CC3)[nH]c2c1	?	/	5.8µM*	/	2.9µM*	i
CCOc1ccc(-c2csc(NNC3=NCCCCC3)n2)cc1	i	-6%	21µM*	-13%	10µM*	i
COc1ccc(NC(=O)CSc2nccn2C)c([N+](=O)[O-])c1	i	15%	-7%	14%	14%	i
O=C(NC(=O)c1ccc(F)cc1F)Nc1ccc(Cl)cc1	i	21%	-2%	24%	5%	i
O=C(Nc1ccc(Oc2cccnc2)nc1)c1ccc(C(F)(F)F)cc1	i	-17%	15µM*	?	?	?
Cc1ccc(C(C(=O)NCC2CCCO2)N(C(=O)c2snc(C(N)=O)c2N)c2ccccc2)o1 (stereo not drawn)	i	9%	?	-10%	-28%	?
O=C(O)CCCN1C(=O)/C(=C/c2ccncc2)SC1=S	i	?	?	-18%	?	i
COc1ccc(-c2nc(N3CCOCC3)nc3n[nH]c(N)c23)cc1	i	?	18µM*	?	18µM*	i
Cc1ccc(NC(=S)N2CCC(N(C)CC3CCCO3)CC2)cc1 (stereo not drawn)	i	-1%	8%	-8%	4%	i
COc1ccc(C)cc1NC(=O)C(c1ccccc1)N1CCN(CC(=O)NC2CC2)CC1 (stereo not drawn)	i	-8%	?	-3%	?	?
O=C(Nc1ccc2c(c1)OCCO2)c1cc2ccccc2o1	i	-16%	?	-4%	-29%	?
O=C(c1ccc([N+](=O)[O-])cc1)N(Cc1ccccc1)c1ccccn1	i	5%	-17%	3%	20%	i
Cc1cc(-c2nn3c(-c4ccccc4)nnc3s2)c2ccccc2n1	?	-2%	18µM*	-17%	?	1µM*
CCOC(=O)c1c(C)nc2c(C#N)cnn2c1C	i	2%	-21%	11%	-14%	i
O=c1oc2ccccc2cc1-c1csc(Cc2nc(-c3ccc(Br)cc3)cs2)n1	?	14%	16µM*	3%	?	?
Cc1ccc(O)c(Nc2nc(-c3ccccc3)nc3ccccc23)c1	i	-5%	-4%	-5%	-11%	i
CCOC(=O)C1CCN(C(=O)C2COc3ccccc3C2)CC1 (stereo not drawn)	i	/	-16%	/	0%	i
Fc1cccc(Cc2c(-c3ccco3)nc3c(Cl)cc(C(F)(F)F)cn23)c1	i	?	?	?	?	?
CCOc1ccc(-c2[nH]ncc2Oc2ccccc2OCC)c(O)c1	i	?	?	?	6.5µM*	i
Cc1cccc(C(=O)NCc2nnc(SCC(=O)NC3=NCCS3)n2C)c1	i	-2%	16µM*	14%	?	i
COc1cccc(CC(=O)NC2CCCN(Cc3ccc(Cl)cc3)C2)c1 (stereo not drawn)	i	-15%	?	-17%	?	i
O=C(c1cccs1)N1CCCC(c2nc3c(nnn3Cc3ccccc3Cl)c(=O)[nH]2)C1 (stereo not drawn)	i	-2%	29µM*	-8%	?	i
C(=Nc1cnc2ccccc2c1)c1ccncc1	?	/	-10%	/	-3%	i
SMILES	KB-3-1 tox	HT1080-NT tox	DT40 TDP1 no CPT	HT1080 IDH1KD tx	DT40 TDP1 CPT	KB-V1 MDR tox
O=C(NCc1ccc2c(c1)OCO2)OCc1ccccc1	i	-2%	-19%	4%	-5%	i
Cc1ccc(S(=O)(=O)N2CCN(c3nc(-c4cccs4)cc4ccccc34)CC2)cc1	/	13%	?	3%	?	/
C=CCc1ccc(OCCOCCOc2cccc3ccc(C)nc23)c(OC)c1	i	?	11µM*	?	18µM*	?
O=C(C#Cc1ccccc1)c1ccco1	?	12µM*	0.58µM*	6.5µM*	1.3µM*	i
Cc1nc2ccccc2n1-c1nc(-c2ccco2)cc(C(F)(F)F)n1	i	5.6µM*	2.9µM*	5.6µM*	3.7µM*	i
Cc1cccc(N(C(=O)c2snc(C(N)=O)c2N)C(C(=O)NCC2CCCO2)c2cccs2)c1 (stereo not drawn)	i	-2%	0.41µM*	-2%	-88%	i
COc1ccc(NS(=O)(=O)c2cccc(NC(=O)c3ccccn3)c2)cc1	?	-28%	?	-29%	21µM*	10µM*
CCC(C)NC(=O)C(NS(=O)(=O)c1cccc2nsnc12)c1ccccc1 (stereo not drawn)	i	3%	-9%	24%	1%	i
COC(=O)c1c(-c2cccs2)csc1NC(=O)c1cc(OC)c(OC)c(OC)c1	/	/	5.8µM*	/	9.2µM*	/
CC1(C)C2CCC1(C)C(OCC[N+](C)(C)CC(=O)OC1CCCCC1)C2 (stereo not drawn)	?	?	0.65µM*	?	1.2µM*	i
CCOc1ccc(NC(=S)Nc2ccc3nsnc3c2)cc1	i	-14%	8.2µM*	-1%	5.8µM*	i
CN(Cc1cccs1)C(=O)/C=C/c1ccccc1[N+](=O)[O-]	i	-9%	-28%	2%	-4%	?
O=C1CN(c2nc3nonc3nc2N2CCCCC2)CCN1	i	-3%	13%	1%	-4%	i
CC(C)(C)c1ccc(CN2C3=NCCCN3c3ccccc32)cc1	?	?	7.3µM*	23µM*	7.3µM*	?
COc1cc(/C=N/NC(=O)c2cccnc2)ccc1OS(=O)(=O)c1ccc(F)cc1	i	-23%	21µM*	-5%	?	i
CCOc1ccc(NC(=O)c2ccc(F)c(S(=O)(=O)N3CCCC3)c2)cc1	?	-17%	12µM*	-24%	9.2µM*	?
CCN(CC(=O)Nc1ccccc1C(=O)Nc1ccccc1)Cc1nc2ccccc2c(=O)[nH]1	i	-7%	-1%	17%	11%	i
CCC(C)(C)n1nnnc1C(c1ccc2ncccc2c1)N1CCN(c2nc3ccccc3s2)CC1 (stereo not drawn)	i	?	?	?	21µM*	i
CCC(=O)N(c1nnc(SCC(=O)Nc2sccc2C(N)=O)s1)C1CC1	i	-11%	?	-15%	?	i
